The record followed here is PubChem BioAssay.

The nature of experiment [1]: signal quenchers or enhancers, Cy5 substrate/SSB – biochemical, NIH Clinical Collection, E. coli SSB, artefact control for HCV NS3 helicase inhibitor project (AID 743268). As to conditions: Cy5-oligo bound E. coli SSB, fluorescence interference.
Experiment [2] has as its system Hepatitis C virus NS3 helicase. The experiment is described as follows: blockers of NS3h binding to DNA – biochemical, fluorescence polarization, NIH Clinical Collection, primary screen (AID 743270). As to conditions: NS3 helicase binding to Cy5-dT15 DNA, stronger effect = higher value, concentration not given here. In general terms: Polarisation of emitted light reports the rotation of a fluorescent probe.

The target of experiment [3] is Single-stranded DNA-binding protein (Escherichia coli (strain K12)) (UniProt P0AGE0). Kind of experiment: SSB-ssDNA binding inhibitors – biochemical, fluorescence polarization, NIH Clinical Collection, counter-screen for HCV NS3 helicase inhibitor project (AID 743271; in the data active = inhibition above about 28%). As to conditions: E. coli SSB-DNA binding, stronger effect = higher value, concentration not given here.
The nature of experiment [4]: compounds distorting NS3 helicase fluorescence signal – biochemical, NIH Clinical Collection, artefact control for HCV NS3 helicase inhibitor project (AID 743272).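 Also: HCV NS3 helicase with a Cy5 labelled single stranded DNA probe.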 Conditions: fluorescence interference counterscreen, HCV NS3 helicase assay; stronger effect = lower value. A general note: Counterscreens check selectivity or assay interference.
Experiment [5] relates to Neuropilin-2 / VEGF-C interaction (human). Kind of experiment: small molecules blocking Neuropilin-2/VEGF-C interaction – biochemical, microplate binding format, z-score (AID 743281). As to conditions: microplate NRP2/VEGF-C binding assay; stronger effect = lower value.
Experiment [6] in a line: modulation of C. elegans fzo-1 (AID 1259413).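 Also: fzo-1 mutant C. elegans worms in liquid wells.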 As to conditions: C. elegans fzo-1 modulator screen, mean read-out; stronger effect = higher value.
For experiment [7], the system named is Aerobactin synthetase IucA (Klebsiella pneumoniae). The experiment is described as follows: inhibition of K. pneumoniae IucA enzyme – biochemical, Tocris library, absorbance (AID 1345561).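 Also: 100% = enzyme without compound and 0% = no enzyme.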 As to conditions: purified IucA enzyme assay, absorbance (OD) read-out; stronger effect = lower value;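 tested at 8 µM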.
The nature of experiment [8]: P. berghei load reduction in hepatocytes – cell-based, HepG2, luciferase luminescence, HepG2 viability, primary screen (AID 624349; in the data active = parasite load remaining mostly below about 12%, no sharp cut-off; inactive = mostly above about 10%;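 also: 100% = mean of DMSO negative control wells on the same plate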). As to conditions: P. berghei liver stage in HepG2, luciferase luminescence, concentration not given here; parasite load remaining: stronger effect = lower value; viability: measured here: HepG2 viability without parasites.
Experiment [9] can be described thus: viability loss with induced miR-34 in A549 – imaging, A549 dox-inducible miR-34, nuclei and caspase counts, primary screen (AID 1347080;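 active = compounds whose cell count with miR-34 switched on is under 0.7 times the count with it off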). As to conditions: A549 miR-34 inducible, Hoechst nuclei count, 48 h.
Experiment [10] is described as follows: galactose survival enhancers in mitochondrial complex I cybrids – cell-based, galactose medium, ATP luminescence, primary screen (AID 1645843;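 active = z-score of at least 1.8 in each of two replicates, scored against plate mean and spread of sample wells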;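 also: positive z means more ATP and so rescue of galactose-driven cybrid death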). Conditions: complex I mutant cybrid cells, 72 h, stronger effect = higher value.
A short description of experiment [11]: viability loss in pontine glioma line – cell-based, SU-DIPG-XVII, MIPE5.0, CellTiter-Glo, qHTS, dose response (AID 1347060; cut-off not given, nearly all actives have AC50 up to about 26 µM). As to conditions: CellTiter-Glo ATP luminescence. A general note: Cellular ATP, detected with luciferase, serves as a proxy for viable cell number.
Experiment [12] in a line: viability loss in pontine glioma line – cell-based, SU-DIPG-XIII, MIPE4.0, CellTiter-Glo, qHTS, dose response (AID 1347061; cut-off not given, nearly all actives have AC50 up to about 37 µM;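 also: cells exposed to compound for 48 hours before readout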). As to conditions: CellTiter-Glo ATP luminescence.
The nature of experiment [13]: viability loss in pontine glioma line – cell-based, JHH-DIPG-1, MIPE4.0, CellTiter-Glo, qHTS, dose response (AID 1347062; cut-off not given, nearly all actives have AC50 up to about 27 µM). As to conditions: JHH-DIPG-1 viability, CellTiter-Glo ATP luminescence.
Experiment [14] in a line: viability loss in pontine glioma line – cell-based, SU-DIPG-XIII, MIPE5.0, CellTiter-Glo, qHTS, dose response (AID 1347064; cut-off not given, nearly all actives have AC50 up to about 23 µM). Conditions: CellTiter-Glo ATP luminescence.
Experiment [15] in a line: viability loss in pontine glioma line – cell-based, SU-DIPG-XXV, MIPE5.0, CellTiter-Glo, qHTS, dose response (AID 1347065; cut-off not given, nearly all actives have AC50 up to about 26 µM;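 also: cells exposed to compound for 48 hours before ATP readout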). As to conditions: CellTiter-Glo ATP luminescence.
Experiment [16] can be described thus: growth inhibition of DIPG cells – cell-based, MIPE4.0 library, CellTiter-Glo luminescence, qHTS (AID 1347066; cut-off not given, nearly all actives have AC50 up to about 30 µM;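 also: cells exposed to compound for 48 hours before readout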). Conditions: SU-DIPG-VI viability, CellTiter-Glo ATP luminescence.
Experiment [17] is described as follows: JHH-DIPG-1 glioma cell viability, MIPE5.0 library, CellTiter-Glo luminescence, qHTS (AID 1347067; cut-off not given, nearly all actives have AC50 up to about 26 µM;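 also: cells exposed to compound for 48 hours before readout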). As to conditions: JHH-DIPG-1 glioma viability, CellTiter-Glo ATP luminescence.
Experiment [18] can be described thus: growth inhibition of DIPG cells – cell-based, MIPE5.0 library, qHTS (AID 1347068; cut-off not given, nearly all actives have IC50 up to about 30 µM). As to conditions: SU-DIPG-XXV viability.
Experiment [19] is described as follows: MELAS cybrid and Rieske KO viability enhancers – cell-based, MELAS cybrids, Rieske KO mouse fibroblasts, CellTiter-Glo, primary screen (AID 1508586;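 active = mean z-score across replicates of 1.96 or higher in either the MELAS or the Rieske mutant cell line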;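 also: z relative to plate mean and SD of compound and empty wells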). As to conditions: low glucose.
[20] abbreviates: stronger effect = lower value, cell number ratio, induced over uninduced.
[21] abbreviates: measured here: relative caspase fold change +Dox/-Dox.
[22] abbreviates: measured here: total cells with miR-34 induction, stronger effect = lower value.
[23] abbreviates: measured here: total cells without miR-34 induction.

The structures appear in SMILES notation. Where “and” joins values, the source holds several entries; their conditions need not be identical. Equal values may be shown once. Results filed as inconclusive are left out. Calls of active or inactive are those of the source. Unless noted, no rule for the calls is given here.

As usually defined, the inhibition is the change of the read-out against control, counted positive when it falls. Broadly, the remaining activity is the signal under treatment as a percentage of the control signal. Consider `CC[C@@H]1C(=O)OC[C@@H]1Cc1cncn1C`, for which the fluorescence ratio is 0.93 (inactive) in [1] and 0.86 (inactive) in [4]. Further, the inhibition was -5.94% (inactive) in experiment [2] and 1.44% (inactive) in [3]. Further, the z-score in experiment [5] was -0.47 (inactive). For the same compound, in experiment [6], the mean signal is 280 (inactive). Also, the remaining activity in experiment [7] was 110% (inactive).
The viability is a per cent measure of how many cells are alive, often set against a control. Turning to `Cc1sc(N)c(C(=O)c2cccc(C(F)(F)F)c2)c1C`, the parasite load remaining in [8] was 28.2% (inactive). The viability in experiment [8] was found to be 69.8%. Further, the figures for the fluorescence ratio in [1] and in [4] were 0.94 (inactive) and 0.97 (inactive), respectively. For the same compound, the inhibition in experiment [2] is -3.71% (inactive); in experiment [3] it was -1.97% (inactive). The z-score was 0.715 (inactive) in [5]; 1.27 (inactive) and 1.38 (inactive) in [10]. Moreover, the mean signal in experiment [6] was 276 (inactive). Besides, the remaining activity in experiment [7] is 120% (inactive). Also, the fold change in experiment [9] (setting [20]) is 0.904 (inactive) and 0.931 (inactive); in experiment [9] (setting [21]), 0.769 and 0.712. The cell count is 8250 and 8560 in experiment [9] (setting [22]); 9130 and 9190 in experiment [9] (setting [23]).
As to `CC1(C)O[C@@H]2C[C@H]3[C@@H]4C[C@H](F)C5=CC(=O)C=CC5(C)[C@H]4[C@@H](O)CC3(C)C2(C(=O)CO)O1` (stereo partly drawn), the mean signal in experiment [6] is 250 (inactive).
On to `CC(=O)OCC(=O)[C@@]1(O)CC[C@H]2[C@@H]3CCC4=CC(=O)C=CC4(C)[C@H]3[C@@H](O)CC21C` (stereo partly drawn), for which the mean signal in experiment [6] was 224 (inactive).
Regarding `CN1CCN2c3ncccc3Cc3ccccc3C2C1` (stereo not drawn), the parasite load remaining in experiment [8] was 85% (inactive). In experiment [8], this compound showed a viability of 76.9%. Also, the fluorescence ratio in experiment [1] was 0.98 (inactive); in experiment [4], 0.93 (inactive). In addition, the inhibition in experiment [2] is -1.97% (inactive); in experiment [3] it was -2.76% (inactive). For the same compound, the z-score is -0.469 (inactive) in experiment [5]; 0.00763 (inactive) and -0.808 (inactive) in [19] (MELAS cybrid survival, CellTiter-Glo 48 h, stronger effect = higher value); 0.866 and 0.0762 in experiment [19] (Rieske KO mouse fibroblast survival, CellTiter-Glo 72 h); 0.645 (inactive) and -0.265 (inactive) in experiment [10]. Also, the mean signal in experiment [6] was 257 (inactive). In addition, in experiment [7], the remaining activity is 106% (inactive). In addition, the call in [11], in [12], in experiment [13], in experiment [14], in experiment [15] and in experiment [16] was inactive. For the same compound, the compound was called inactive in [17] and in [18]. For the same compound, the fold change is 0.923 (inactive) and 0.892 (inactive) and 0.933 (inactive) in [9] (setting [20]); 1.2 and 4.96 and 1.4 in experiment [9] (setting [21]). Also, the cell count in experiment [9] (setting [22]) was 9270 and 8700 and 7820; in [9] (setting [23]), 10000 and 9750 and 8380.
As for `C#C[C@]1(OC(C)=O)CC[C@H]2[C@@H]3CCC4=CC(=O)CC[C@@H]4[C@H]3CCC21C` (stereo partly drawn), the mean signal in experiment [6] was 228 (inactive).
